Results reported in the supplement of paper PMC10849652.
About 7,900 targets were measured; listed, in parts, are those with a hit and a random draw of the rest. About 0.6% of all pairs of compound and target were hits. Unmarked numbers belong to inactive results.

Assays:
Test in all cases: log2 fold change, soluble protein after heating vs DMSO (PISA); higher = thermal stabilisation; K562 cells, 10 uM, 30 min; active = over 0.2 and 3.5 SD of the protein, either way, in both replicates (recomputed)
[1] = compound: CS(=O)(=O)c1ccc(-c2cnc(N)c(C(=O)Nc3ccccc3)n2)cc1
How it was run: (§1)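 Soluble protein was quantified by TMTpro 16plex LC-MS/MS after channel sums were equalised. It was obtained as the supernatant after 21,000xg for 90 min from pooled aliquots of K562 cells (2×10^6 cells/mL, 10 μM compound, 30 min) heated for 3 min across 48°C-58°C and extracted in PBS with 0.5% NP-40 at 4°C. Thermal stability values are relative to control samples and come from duplicates. They are given as log2 fold changes.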

crizotinib = compound: C[C@@H](Oc1cc(-c2cnn(C3CCNCC3)c2)cnc1N)c1c(Cl)ccc(F)c1Cl [crizotinib]
How it was run: as §1

[2] = compound: C[C@@H]1COCCN1C2=NC(=NC(=C2)C3(CC3)S(=O)(=O)C)C4=C5C=CNC5=CC=C4
How it was run: as §1

[3] = compound: C[C@H](C1=CC=C(C=C1)C(=O)NC2=C3C=CNC3=NC=C2)N
How it was run: as §1

duvelisib = compound: C[C@H](Nc1ncnc2nc[nH]c12)c1cc2cccc(Cl)c2c(=O)n1-c1ccccc1 [duvelisib]
How it was run: as §1

gandotinib = compound: Cc1cc(Nc2cc(CN3CCOCC3)c3nc(C)c(Cc4ccc(Cl)cc4F)n3n2)n[nH]1 [gandotinib]
How it was run: as §1

tozasertib = compound: Cc1cc(Nc2cc(N3CCN(C)CC3)nc(Sc3ccc(NC(=O)C4CC4)cc3)n2)n[nH]1 [tozasertib]
How it was run: as §1

[4] = compound: Cc1cc(SCc2sc(-c3ccc(C(F)(F)F)cc3)nc2C)ccc1OCC(=O)O
How it was run: as §1

doramapimod = compound: Cc1ccc(-n2nc(C(C)(C)C)cc2NC(=O)Nc2ccc(OCCN3CCOCC3)c3ccccc23)cc1 [doramapimod]
How it was run: as §1

ispinesib = compound: Cc1ccc(C(=O)N(CCCN)[C@@H](c2nc3cc(Cl)ccc3c(=O)n2Cc2ccccc2)C(C)C)cc1 [ispinesib]
How it was run: as §1

UniProt Q15021, sequence (Q15021 whole entry, looked up): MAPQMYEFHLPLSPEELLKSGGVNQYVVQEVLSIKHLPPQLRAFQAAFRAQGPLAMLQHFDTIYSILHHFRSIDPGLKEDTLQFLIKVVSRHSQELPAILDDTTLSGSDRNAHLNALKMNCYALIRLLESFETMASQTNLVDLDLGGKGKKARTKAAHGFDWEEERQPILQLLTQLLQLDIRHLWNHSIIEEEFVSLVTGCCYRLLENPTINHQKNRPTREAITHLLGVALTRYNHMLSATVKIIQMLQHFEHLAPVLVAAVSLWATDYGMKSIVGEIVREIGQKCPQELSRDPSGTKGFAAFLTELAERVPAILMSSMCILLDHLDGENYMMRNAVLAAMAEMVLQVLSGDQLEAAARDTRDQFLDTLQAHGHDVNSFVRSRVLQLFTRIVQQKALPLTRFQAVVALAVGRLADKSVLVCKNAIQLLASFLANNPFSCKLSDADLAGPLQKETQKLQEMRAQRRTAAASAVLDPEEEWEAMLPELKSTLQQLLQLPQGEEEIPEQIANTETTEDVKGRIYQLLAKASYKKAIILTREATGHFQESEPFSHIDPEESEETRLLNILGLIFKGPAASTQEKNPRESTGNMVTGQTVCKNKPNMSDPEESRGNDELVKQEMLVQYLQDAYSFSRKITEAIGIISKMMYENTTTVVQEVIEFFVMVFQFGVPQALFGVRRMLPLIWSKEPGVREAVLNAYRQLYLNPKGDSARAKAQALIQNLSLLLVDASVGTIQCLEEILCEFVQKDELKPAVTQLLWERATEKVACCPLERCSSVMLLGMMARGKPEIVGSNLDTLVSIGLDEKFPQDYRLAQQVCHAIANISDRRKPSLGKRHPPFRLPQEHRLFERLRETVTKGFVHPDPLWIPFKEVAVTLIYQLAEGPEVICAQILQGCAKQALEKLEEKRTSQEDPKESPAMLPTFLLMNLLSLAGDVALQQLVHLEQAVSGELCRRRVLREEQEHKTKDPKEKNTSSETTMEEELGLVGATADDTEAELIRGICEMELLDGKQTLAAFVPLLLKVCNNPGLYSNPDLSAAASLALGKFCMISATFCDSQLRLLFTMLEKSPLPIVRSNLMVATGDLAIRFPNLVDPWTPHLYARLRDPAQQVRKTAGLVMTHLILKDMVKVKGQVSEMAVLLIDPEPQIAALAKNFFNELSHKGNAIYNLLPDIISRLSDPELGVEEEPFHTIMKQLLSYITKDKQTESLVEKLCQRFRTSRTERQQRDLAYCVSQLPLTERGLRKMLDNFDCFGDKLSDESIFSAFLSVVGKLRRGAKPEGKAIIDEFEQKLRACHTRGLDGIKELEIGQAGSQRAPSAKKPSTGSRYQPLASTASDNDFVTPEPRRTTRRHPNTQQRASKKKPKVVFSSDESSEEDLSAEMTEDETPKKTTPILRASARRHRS
UniProt Q16621, sequence (Q16621 whole entry, looked up): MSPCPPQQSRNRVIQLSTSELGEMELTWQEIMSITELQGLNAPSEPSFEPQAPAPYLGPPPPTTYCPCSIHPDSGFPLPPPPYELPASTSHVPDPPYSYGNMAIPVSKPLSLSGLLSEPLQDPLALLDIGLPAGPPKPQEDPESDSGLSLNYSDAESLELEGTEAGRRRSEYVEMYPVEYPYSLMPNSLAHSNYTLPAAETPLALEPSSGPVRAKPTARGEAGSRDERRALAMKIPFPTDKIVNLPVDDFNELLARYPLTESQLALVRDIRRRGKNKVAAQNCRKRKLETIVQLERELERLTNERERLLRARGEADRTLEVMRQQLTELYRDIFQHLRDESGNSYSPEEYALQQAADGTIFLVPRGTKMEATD
UniProt Q99747, sequence (Q99747 whole entry, looked up): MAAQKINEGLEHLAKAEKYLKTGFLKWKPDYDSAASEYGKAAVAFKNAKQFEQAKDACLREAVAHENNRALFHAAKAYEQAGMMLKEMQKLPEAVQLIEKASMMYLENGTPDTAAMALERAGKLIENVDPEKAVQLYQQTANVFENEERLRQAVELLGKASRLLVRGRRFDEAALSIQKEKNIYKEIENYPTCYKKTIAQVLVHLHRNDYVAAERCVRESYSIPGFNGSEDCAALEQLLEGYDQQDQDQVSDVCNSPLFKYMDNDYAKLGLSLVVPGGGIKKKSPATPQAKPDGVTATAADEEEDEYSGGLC
UniProt O43809, sequence (O43809 whole entry, looked up): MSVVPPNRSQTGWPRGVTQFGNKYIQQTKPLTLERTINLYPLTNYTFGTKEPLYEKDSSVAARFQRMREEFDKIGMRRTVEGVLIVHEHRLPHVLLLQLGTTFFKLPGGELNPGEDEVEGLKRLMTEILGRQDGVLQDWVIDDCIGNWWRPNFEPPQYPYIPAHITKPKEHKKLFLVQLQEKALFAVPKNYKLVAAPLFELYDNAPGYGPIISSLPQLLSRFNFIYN
UniProt Q13153, sequence (Q13153 whole entry, looked up): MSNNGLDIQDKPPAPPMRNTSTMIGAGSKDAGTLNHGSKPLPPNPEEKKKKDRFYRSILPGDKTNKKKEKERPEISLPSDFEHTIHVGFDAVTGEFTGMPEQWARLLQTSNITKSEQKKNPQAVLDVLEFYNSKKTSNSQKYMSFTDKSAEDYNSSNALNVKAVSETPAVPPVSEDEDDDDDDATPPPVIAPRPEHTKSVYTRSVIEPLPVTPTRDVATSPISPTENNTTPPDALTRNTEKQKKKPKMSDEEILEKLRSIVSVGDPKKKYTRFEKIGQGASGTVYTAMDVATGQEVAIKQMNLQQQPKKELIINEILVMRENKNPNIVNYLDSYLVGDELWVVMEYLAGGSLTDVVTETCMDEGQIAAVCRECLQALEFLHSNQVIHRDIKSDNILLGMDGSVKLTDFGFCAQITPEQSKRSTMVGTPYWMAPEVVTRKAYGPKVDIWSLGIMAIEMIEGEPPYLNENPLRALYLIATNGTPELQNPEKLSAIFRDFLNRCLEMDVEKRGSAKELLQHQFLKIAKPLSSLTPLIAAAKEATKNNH
UniProt Q15738, sequence (Q15738 whole entry, looked up): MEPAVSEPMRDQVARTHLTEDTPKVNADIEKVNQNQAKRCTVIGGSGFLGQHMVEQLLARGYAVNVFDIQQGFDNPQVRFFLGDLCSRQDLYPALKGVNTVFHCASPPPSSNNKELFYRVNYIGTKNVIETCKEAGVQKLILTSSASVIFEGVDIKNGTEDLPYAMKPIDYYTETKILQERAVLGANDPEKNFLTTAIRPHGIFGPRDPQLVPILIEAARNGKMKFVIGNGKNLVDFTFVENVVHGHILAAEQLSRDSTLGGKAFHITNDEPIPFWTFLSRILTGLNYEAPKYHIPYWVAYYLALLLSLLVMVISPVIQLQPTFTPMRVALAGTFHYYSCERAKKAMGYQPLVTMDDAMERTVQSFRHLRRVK
UniProt Q9BWT6, sequence (Q9BWT6 whole entry, looked up): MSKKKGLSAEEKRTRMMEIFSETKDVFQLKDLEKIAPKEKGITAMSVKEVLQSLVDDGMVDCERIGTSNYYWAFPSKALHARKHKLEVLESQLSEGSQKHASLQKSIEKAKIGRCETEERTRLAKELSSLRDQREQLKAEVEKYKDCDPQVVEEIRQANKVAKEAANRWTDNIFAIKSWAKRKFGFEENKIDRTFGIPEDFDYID
UniProt Q7L1V2, sequence (Q7L1V2 whole entry, looked up): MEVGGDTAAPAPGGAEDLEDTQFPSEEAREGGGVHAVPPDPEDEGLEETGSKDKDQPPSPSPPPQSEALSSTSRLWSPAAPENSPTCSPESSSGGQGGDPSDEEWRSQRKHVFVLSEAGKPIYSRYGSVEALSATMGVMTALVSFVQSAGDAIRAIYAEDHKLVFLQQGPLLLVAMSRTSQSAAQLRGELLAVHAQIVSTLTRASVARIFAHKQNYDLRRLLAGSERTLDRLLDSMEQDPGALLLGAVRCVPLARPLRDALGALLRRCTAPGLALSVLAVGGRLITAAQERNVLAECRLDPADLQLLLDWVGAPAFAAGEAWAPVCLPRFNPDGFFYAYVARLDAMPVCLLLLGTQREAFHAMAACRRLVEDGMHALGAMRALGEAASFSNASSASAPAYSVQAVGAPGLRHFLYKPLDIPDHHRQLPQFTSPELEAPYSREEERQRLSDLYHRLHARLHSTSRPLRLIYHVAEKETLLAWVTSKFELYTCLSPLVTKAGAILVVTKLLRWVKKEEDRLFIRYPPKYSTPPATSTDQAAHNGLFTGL
UniProt Q86WQ0, sequence (Q86WQ0 whole entry, looked up): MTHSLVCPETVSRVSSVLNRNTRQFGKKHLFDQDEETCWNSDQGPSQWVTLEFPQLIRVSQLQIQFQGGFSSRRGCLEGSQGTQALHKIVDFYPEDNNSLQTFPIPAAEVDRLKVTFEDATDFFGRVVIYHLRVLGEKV
UniProt P68402, sequence (P68402 whole entry, looked up): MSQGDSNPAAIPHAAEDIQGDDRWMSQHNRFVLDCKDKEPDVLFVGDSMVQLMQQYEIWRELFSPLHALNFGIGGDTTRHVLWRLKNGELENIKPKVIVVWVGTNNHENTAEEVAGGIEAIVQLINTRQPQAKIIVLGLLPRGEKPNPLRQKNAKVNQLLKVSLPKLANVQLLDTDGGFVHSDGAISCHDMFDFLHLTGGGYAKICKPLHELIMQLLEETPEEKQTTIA
UniProt Q96DE0, sequence (Q96DE0 whole entry, looked up): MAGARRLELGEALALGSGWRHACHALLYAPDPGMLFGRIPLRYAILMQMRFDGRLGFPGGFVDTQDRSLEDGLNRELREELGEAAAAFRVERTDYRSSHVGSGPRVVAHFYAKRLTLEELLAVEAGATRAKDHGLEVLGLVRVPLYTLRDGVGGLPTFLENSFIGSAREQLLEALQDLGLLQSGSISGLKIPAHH
UniProt O95169, sequence (O95169 whole entry, looked up): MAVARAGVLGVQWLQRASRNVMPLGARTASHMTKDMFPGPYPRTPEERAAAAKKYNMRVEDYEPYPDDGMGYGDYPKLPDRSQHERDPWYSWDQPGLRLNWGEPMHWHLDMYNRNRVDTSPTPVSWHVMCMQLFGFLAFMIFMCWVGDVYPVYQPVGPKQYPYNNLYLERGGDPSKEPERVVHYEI
UniProt P56556, sequence (P56556 whole entry, looked up): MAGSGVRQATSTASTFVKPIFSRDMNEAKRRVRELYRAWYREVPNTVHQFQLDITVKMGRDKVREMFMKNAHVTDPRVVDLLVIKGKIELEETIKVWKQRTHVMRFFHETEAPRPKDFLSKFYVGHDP

| Target | log2 fold change [1] | log2 fold change (crizotinib) | log2 fold change [2] | log2 fold change [3] | log2 fold change (duvelisib) | log2 fold change (gandotinib) | log2 fold change (tozasertib) | log2 fold change [4] | log2 fold change (doramapimod) | log2 fold change (ispinesib) |
| --- | --- | --- | --- | --- | --- | --- | --- | --- | --- | --- |
| PAFAH1B3 (UniProt Q15102) | 0.059 | 0.041 | 0.165 | -0.039 | 0.123 | -0.062 | -0.035 | 0.031 | -0.009 | 0.014 |
| MSTO1 (UniProt Q9BUK6) | -0.014 | -0.081 | 0.09 | 0.025 | 0.009 | -0.003 | 0.02 | 0.009 | 0.027 | -0.053 |
| NR2C2AP isoform 2 (UniProt Q86WQ0) | 0.085 | 0.011 | 0.138 | 0.025 | 0.044 | -0.035 | 0.08 | 0.01 | -0.17 | 0.285 (active) |
| NOLC1 isoform 2 (UniProt Q14978) | -0.019 | -0.135 | 0.141 | -0.154 | -0.043 | -0.023 | -0.032 | -0.038 | 0.047 | 0.179 |
| NCAPD2 (UniProt Q15021) | 0.018 | -0.024 | 0.004 | 0.093 | 0.035 | -0.077 | 0.092 | 0.109 | -0.049 | -0.029 |
| NUP85 (UniProt Q9BW27) | 0.022 | -0.007 | 0.049 | -0.088 | 0.033 | -0.107 | 0.048 | 0.026 | -0.021 | 0.015 |
| MON2 isoform 5 (UniProt Q7Z3U7) | 0.044 | -0.065 | 0.081 | 0.033 | 0.173 | -0.105 | 0.011 | 0.171 | 0.077 | -0.055 |
| MRPS5 (UniProt P82675) | 0.123 | -0.061 | 0.125 | 0.169 | 0.016 | -0.08 | -0.065 | 0.131 | 0.071 | -0.451 (active) |
| NDUFB8 (UniProt O95169) | 0.035 | 0.09 | -0.015 | -0.001 | 0.161 | 0.045 | 0.028 | 0.078 | -0.057 | 0.123 |
| NISCH (UniProt Q9Y2I1) | -0.026 | -0.284 | 0.035 | 0.047 | -0.363 | -0.4 | 0.006 | 0.126 | 0.054 | -0.408 (active) |
| NOB1 (UniProt Q9ULX3) | 0.012 | -0.142 | -0.033 | 0.15 | -0.046 | 0.019 | -0.067 | 0.113 | 0 | -0.038 |
| MND1 (UniProt Q9BWT6) | 0 | -0.217 | 0.005 | 0.018 | 0.016 | -0.076 | -0.152 | -0.024 | 0.009 | -0.184 |
| NAPG (UniProt Q99747) | 0.045 | -0.029 | 0.045 | -0.098 | 0.054 | -0.046 | 0.126 | 0.143 | -0.05 | 0.025 |
| NACC1 (UniProt Q96RE7) | 0 | 0.005 | 0.082 | -0.03 | 0.103 | -0.129 | 0.161 | 0.152 | -0.064 | -0.019 |
| NUDT16 (UniProt Q96DE0) | 0.054 | 0.052 | 0.042 | -0.169 | 0.045 | 0.063 | -0.011 | 0 | -0.034 | 0.067 |
| PAK1 isoform 2 (UniProt Q13153) | 0.009 | 0.054 | 0.063 | -0.308 (active) | 0.09 | -0.098 | -0.076 | 0.056 | -0.155 | 0.084 |
| NUMA1 (UniProt Q14980) | 0.117 | -0.001 | -0.071 | 0.089 | -0.073 | -0.066 | 0.108 | 0.07 | 0.178 | -0.089 |
| NUDT21 (UniProt O43809) | -0.054 | 0.039 | -0.031 | -0.209 (active) | -0.01 | -0.059 | 0.013 | 0.039 | 0.007 | 0.116 |
| MTMR14 (UniProt Q8NCE2) | 0.033 | 0.069 | -0.054 | 0.014 | 0.048 | 0.144 | 0.046 | 0.079 | -0.03 | 0.061 |
| NFE2 (UniProt Q16621) | -0.006 | -0.052 | -0.001 | -0.031 | 0.008 | -0.091 | 0.077 | -0.015 | 0.049 | 0.033 |
| NSDHL (UniProt Q15738) | 0.04 | 0.314 (active) | 0.045 | -0.105 | 0.024 | 0.239 | 0.083 | 0.058 | 0.22 (active) | -0.016 |
| NCOR1 (UniProt O75376) | -0.078 | 0.017 | 0.15 | -0.064 | 0.063 | -0.007 | 0.004 | -0.061 | -0.044 | 0.004 |
| NDUFA6 (UniProt P56556) | 0.012 | -0.044 | 0.172 | -0.078 | 0.017 | -0.22 | -0.009 | 0.098 | -0.004 | 0 |
| OSTC (UniProt Q9NRP0) | 0.044 | -0.047 | 0.132 | -0.089 | 0.041 | -0.112 | -0.001 | -0.042 | 0.028 | -0.117 |
| MON1B (UniProt Q7L1V2) | 0.006 | -0.342 (active) | 0.069 | -0.001 | -0.02 | -0.106 | -0.018 | 0.005 | 0.022 | -0.102 |
| NEMP1 (UniProt O14524) | -0.058 | -0.121 | -0.035 | 0.011 | 0.013 | -0.1 | -0.004 | -0.014 | 0.032 | -0.354 (active) |
| MRPS31 (UniProt Q92665) | 0.063 | 0.024 | 0.027 | 0.199 | 0.005 | 0.121 | -0.015 | 0.073 | 0 | -0.28 (active) |
| NCAPH (UniProt Q15003) | 0.049 | 0.013 | -0.017 | 0.072 | 0.024 | -0.11 | 0.102 | 0.081 | 0.006 | -0.064 |
| PAFAH1B2 (UniProt P68402) | 0.016 | -0.017 | -0.13 | -0.054 | 0.086 | 0.16 | -0.072 | -0.066 | 0.022 | -0.002 |
| OTUD6B (UniProt Q8N6M0) | 0.013 | -0.146 | 0.024 | 0 | -0.02 | -0.086 | 0.055 | 0.122 | 0.009 | -0.165 |
